Reference: PubChem BioAssay (NCI)
Where “and” joins values, the source holds several entries; their conditions need not be identical. Equal values may be shown once. The panel holds about 83,000 compounds, 20% with a hit somewhere; the sample as a whole holds those more often.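 The test compound was applied at a single concentration to cells in 96-well plates for 48 hours, and percent growth was recorded.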 Calls of active or inactive are those of the source. How the source made its calls: active means growth percent below 10; inactive means the rest.

How the values were obtained:
Experiment in all cases: NCI-60 one-dose screen, 48 h (100 = growth as untreated, 0 = no growth, -100 = all killed)
Conditions in all cases: 10 µM unless noted
[1] = tested on: NCI-H23 lung
[2] = tested on: NCI-H226 lung
[3] = tested on: NCI-H322M lung
[4] = tested on: HOP-62 NSCLC
[5] = tested on: NCI-H460 lung
[6] = tested on: HOP-92 NSCLC
[7] = tested on: NCI-H522 lung
[8] = tested on: A549/ATCC NSCLC
[9] = tested on: 786-0 renal
[10] = tested on: COLO 205 colon
[11] = tested on: DU-145 prostate
[12] = tested on: K-562 leukemia
[13] = tested on: MALME-3M melanoma
[14] = tested on: MDA-MB-231 breast
[15] = tested on: RXF 393 renal
[16] = tested on: SF-268 CNS
[17] = tested on: SF-295 CNS
[18] = tested on: SF-539 CNS
[19] = tested on: UACC-257 melanoma
[20] = tested on: M14 melanoma

Structure (SMILES) | growth [1] | growth [2] | growth [3] | growth [4] | growth [5] | growth [6] | growth [7] | growth [8] | growth [9] | growth [10] | growth [11] | growth [12] | growth [13] | growth [14] | growth [15] | growth [16] | growth [17] | growth [18] | growth [19] | growth [20]
Cc1nc(Nc2ncc(C(=O)Nc3c(C)cccc3Cl)s2)cc(N2CCN(CCO)CC2)n1 | 46.6% (inactive) and 32.6% (inactive) | 31.9% (inactive) and 45.6% (inactive) | 0.803% (active) | 12% (inactive) | 74.3% (inactive) and 42.7% (inactive) | -21.5% (active) and -11.5% (active) | -1.57% (active) | 25.1% (inactive) and 6.75% (active) | 22.2% (inactive) and 9.13% (active) | -1.08% (active) and -9.83% (active) | 10.2% (inactive) and 12.5% (inactive) | 7.66% (active) | 51.4% (inactive) and 31.2% (inactive) | 11.2% (inactive) and 8.95% (active) | -18.9% (active) and -46.2% (active) | 28.4% (inactive) and 30.3% (inactive) | 57.4% (inactive) and 37.3% (inactive) | 18.8% (inactive) and -9.03% (active) | 79.1% (inactive) and 48.4% (inactive) | 42.4% (inactive) and 17.5% (inactive)
O=C(NNC(=S)Nc1ccccc1)c1ccncc1 | 102% (inactive) | 105% (inactive) | 108% (inactive) | 106% (inactive) | 118% (inactive) | 90.2% (inactive) | 97.3% (inactive) | 107% (inactive) | 98.5% (inactive) | 128% (inactive) | 115% (inactive) | 106% (inactive) | 108% (inactive) | 111% (inactive) | 114% (inactive) | 105% (inactive) | 110% (inactive) | 100% (inactive) | 110% (inactive) | 107% (inactive)
Nc1ccc(/C=N/Nc2ccnc3c(N)cccc23)c2cccnc12 | 3.42% (active) | 89.3% (inactive) | -4.16% (active) | -64.3% (active) | -63.8% (active) | -17.9% (active) | -52.2% (active) | -43.8% (active) | -87% (active) | -22.8% (active) | -49.1% (active) | -55.7% (active) | 104% (inactive) | -66.6% (active) | -72.5% (active) | -61.8% (active) | -75.6% (active) | -94.9% (active) | 88.1% (inactive) | -78.6% (active)
O=C1CCCCN1CCCCC#Cc1cccc(C#Cc2cccnc2)c1 | 88.5% (inactive) | 78.1% (inactive) | 180% (inactive) | 114% (inactive) and 98.7% (inactive) | 73% (inactive) | 31.9% (inactive) | 75.7% (inactive) | 81% (inactive) | 116% (inactive) and 89.9% (inactive) | 83.5% (inactive) | 109% (inactive) | 26.9% (inactive) | 249% (inactive) | 65.3% (inactive) |  | 83.2% (inactive) | 79.9% (inactive) | 91.8% (inactive) | 84.4% (inactive) | 105% (inactive)
CCCCCCCCCCCCCCCCCCOc1cccc(CC(=O)OCC[N+](CC)(CC)CC)c1 | 35.7% (inactive) | 59.6% (inactive) | 77.7% (inactive) | 69.1% (inactive) | 67% (inactive) | 52.3% (inactive) | 38.5% (inactive) | 60% (inactive) | 58.5% (inactive) | 47% (inactive) | 73.8% (inactive) | 31.8% (inactive) | 74.1% (inactive) | 41.4% (inactive) | 8.82% (active) | 61.7% (inactive) | 40.9% (inactive) | 51.1% (inactive) | 114% (inactive) | 42.3% (inactive)
O=C(Nc1ccc(F)cc1)c1cc2cc(Nc3nc(-c4ccccc4)nc4ccccc34)ccc2oc1=O | 90.1% (inactive) | 102% (inactive) |  | 84.2% (inactive) | 113% (inactive) | 103% (inactive) | 97.6% (inactive) | 92.5% (inactive) | 98.4% (inactive) | 123% (inactive) | 108% (inactive) | 102% (inactive) | 103% (inactive) | 90.6% (inactive) | 115% (inactive) | 97.3% (inactive) | 108% (inactive) | 108% (inactive) | 96.6% (inactive) | 102% (inactive)
O=C(Nc1ccc(Cl)c(Cl)c1)Nc1ccc(Cl)c(Cl)c1 | -36.5% (active) and 4.84% (active) | 23.7% (inactive) | -93.6% (active) and 19.2% (inactive) | -83.4% (active) and 40.8% (inactive) | -63.6% (active) and 4.34% (active) | -86.2% (active) and -5.71% (active) | -83.9% (active) and 6.21% (active) | -63% (active) and 17.6% (inactive) | -63.1% (active) and 20.4% (inactive) | -86.9% (active) and 17.1% (inactive) | -94.8% (active) and 21.1% (inactive) | -33.4% (active) and 12.4% (inactive) | -16.1% (active) | -91.1% (active) and 24.1% (inactive) | -88.2% (active) and 58.8% (inactive) | -80.7% (active) and 31.9% (inactive) | -11.8% (active) | -83.3% (active) and 51.1% (inactive) | -81.9% (active) and 50% (inactive) | -85.7% (active) and 33.4% (inactive)
CCCCCCCCCCCCCCCC[N+](C)(C)CCN(Cc1ccc(OC)cc1)c1ncccn1 | 41.5% (inactive) | 48.3% (inactive) and 60.2% (inactive) |  | -100% (active) and 65.2% (inactive) | -84.1% (active) and 67.4% (inactive) | -66.1% (active) and 15.6% (inactive) | -91.2% (active) and 23.4% (inactive) | -86.1% (active) and 54.4% (inactive) | -33.7% (active) and 61.9% (inactive) | -100% (active) and 33.1% (inactive) | -100% (active) and 69.4% (inactive) | 35.5% (inactive) | -70.3% (active) and 43.8% (inactive) | -82.5% (active) and 47.1% (inactive) | -58.4% (active) and -49.8% (active) | -92.9% (active) and 38% (inactive) | -90.6% (active) | -91.3% (active) and 71.2% (inactive) | 25.2% (inactive) and 28.7% (inactive) | -62.6% (active) and -17.7% (active)
COc1cc2c(cc1OCCCOC1=C=C=C(c3ccc4c(c3)c3cc(-c5ccc(OCCCOc6cc7c(cc6OC)C(=O)N6CCC[C@H]6C=N7)cc5)ccc3n4S(=O)(=O)c3ccc(C)cc3)C=C1)N=C[C@@H]1CCCN1C2=O | 36.7% (inactive) | 22.8% (inactive) | 216% (inactive) | 116% (inactive) and 54.5% (inactive) | 15.5% (inactive) | 69.3% (inactive) | -8.9% (active) | 56.4% (inactive) | 115% (inactive) and 1.63% (active) | 49% (inactive) | -66.5% (active) | 8.45% (active) | 240% (inactive) | 23.3% (inactive) |  | -41.8% (active) | -26% (active) | 13.3% (inactive) | 52.6% (inactive) | 22.2% (inactive)
COc1ccc(Cl)cc1Nc1nc(C(F)(F)F)ccc1C(=O)N/N=C/c1ccc(N(C)C)cc1 | 95.4% (inactive) | 105% (inactive) | 80.8% (inactive) | 73.6% (inactive) | 143% (inactive) | 85.4% (inactive) | 105% (inactive) | 97% (inactive) | 76% (inactive) | 92.2% (inactive) | 117% (inactive) | 122% (inactive) | 92.2% (inactive) | 72.9% (inactive) | 75.6% (inactive) | 107% (inactive) | 154% (inactive) | 115% (inactive) | 110% (inactive) | 81.3% (inactive)
COC1=CC(c2ccc[nH]2)=N/C1=C\c1[nH]c(C)c(C(=O)Oc2ccccc2)c1C | -32.9% (active) | -39.8% (active) | -13.1% (active) | -22.2% (active) | -31.2% (active) | -35.4% (active) | -64% (active) | -44.1% (active) | -44.1% (active) | -81.4% (active) | 9.64% (active) | 8.48% (active) | -79.6% (active) | -69.2% (active) | -9.71% (active) | 14.9% (inactive) | -74.9% (active) | -74.6% (active) | -54.9% (active) | -59.2% (active)
O=C(/C=C/c1ccc(Cl)s1)c1ccc(Cl)s1 | 89.4% (inactive) and 110% (inactive) | 91.4% (inactive) and 102% (inactive) | 97.4% (inactive) |  | 101% (inactive) and 115% (inactive) | 79.3% (inactive) and 105% (inactive) | 70.1% (inactive) and 87.1% (inactive) | 96.8% (inactive) | 79.7% (inactive) and 94.8% (inactive) | 112% (inactive) and 122% (inactive) | 97.8% (inactive) and 114% (inactive) | 95% (inactive) and 92.6% (inactive) | 114% (inactive) | 108% (inactive) and 112% (inactive) | 90.8% (inactive) and 89.7% (inactive) | 100% (inactive) and 109% (inactive) | 90.7% (inactive) | 114% (inactive) and 98.3% (inactive) | 101% (inactive) and 103% (inactive) | 101% (inactive) and 115% (inactive)
COc1cc2cc(NCc3ccncc3)nc(C)c2cc1OC | 91.5% (inactive) | 89.7% (inactive) | 103% (inactive) | 62% (inactive) | 102% (inactive) | 87.2% (inactive) | 80.4% (inactive) | 78.9% (inactive) | 71.8% (inactive) | 95.8% (inactive) | 107% (inactive) | 126% (inactive) | 108% (inactive) | 85.9% (inactive) | 98.5% (inactive) | 81.9% (inactive) | 71.3% (inactive) | 89.3% (inactive) | 79.3% (inactive) | 82% (inactive)
